The supplement of paper PMC7156485
± gives the standard deviation of the averaged measurements.

Tests used:
Settings in all cases: concentration: 10 µM; 24 h
HCC1569 [1] = experiment: cell number relative to DMSO (% of DMSO); higher = more cells (less growth inhibition / toxicity)
Method in brief: (§1)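 For HCC1569 and TDF cells, compounds at 10 µM were applied for 24 h at 37 °C in triplicate in 384-well plates. Cells were fixed in 3.7% formaldehyde, stained for H1.0 and with DAPI, and imaged at ×10 over six fields per well. The endpoint, H1.0 nuclear intensity or cell number, is shown as percent of the plate control using the median of replicates. Positional effects were smoothed for HCC1569 only.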

TDF [2] = experiment: as above
Method in brief: as §1

TDF [3] = experiment: H1.0 immunofluorescence intensity relative to DMSO (% of DMSO); higher = stronger H1.0 induction, active = 120 or more
Method in brief: as §1

HCC1569 [4] = experiment: H1.0 immunofluorescence intensity relative to DMSO (% of DMSO); higher = stronger H1.0 induction, active = 140 or more
Method in brief: as §1
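Throughout, for H1.0 immunofluorescence intensity relative to DMSO: TDF is a line of transformed human dermal fibroblasts of mesenchymal origin.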
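Throughout, for cell number relative to DMSO: TDF denotes transformed human dermal fibroblasts of mesenchymal origin.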

Row | Compound | cell number (HCC1569 [1]) | cell number (TDF [2]) | H1.0 immunofluorescence intensity (TDF [3]) | H1.0 immunofluorescence intensity (HCC1569 [4])
1 | CC(C)(O)c1ccccc1CCC(SCC1(CC(=O)O)CC1)c1cccc(C=Cc2ccc3ccc(Cl)cc3n2)c1 (stereo not drawn) [Montelukast] | 101 | 101 | 94.7 (inactive) | 94.9 (inactive)
2 | O=C1c2ccc(O)cc2OC(c2cc(O)c(O)c(O)c2)C1O (stereo not drawn) [Dihydrorobinetine] | 102 | 106 | 95.3 (inactive) | 95.3 (inactive)
3 | CCCCCC(O)C=CC1C(O)CC(O)C1CC=CCCCC(=O)O (racemic) | 106 | 105 | 88.4 (inactive) | 99.4 (inactive)
4 | CCOc1cc(N2CCC(O)CC2)ccc1Nc1ncc2c(n1)N(C)c1ccccc1C(=O)N2C | 85.6 | 72.2 | 117 (inactive) | 169 (active)
5 | CC(=O)CCCCn1c(=O)c2c(ncn2C)n(C)c1=O [Pentoxifylline] | 103 ± 4.1 | 106 ± 5.2 | 92.8 (inactive) | 105 (inactive)
6 | O=C(O)c1cc(O)ccc1O [Gentisic acid] | 104 | 100 | 98.5 (inactive) | 93.5 (inactive)
7 | COC(=O)C(c1ccccc1Cl)N1CCc2sccc2C1 (stereo not drawn) [Clopidogrel] | 99.8 | 79.7 | 97.3 (inactive) | 107 (inactive)
8 | CN(C)c1ccnc2sc3c(=O)n(N4CCCCCC4)cnc3c12 | 109 | 103 | 91 (inactive) | 89.5 (inactive)
9 | COc1cc2c(cc1O)CCC1C2CCC2(C)C(O)CCC12 (stereo not drawn) [2-methoxyestradiol] | 54.3 | 11.5 | 156 (active) | 156 (active)
10 | CN(CCOc1ccc(CC2SC(=O)NC2=O)cc1)c1ccccn1.O=C(O)C=CC(=O)O (stereo not drawn) [Rosiglitazone maleate] | 103 | 113 | 92.5 (inactive) | 101 (inactive)
11 | CC1C(=O)OC2CC34C5CC(C(C)(C)C)C36C(OC(=O)C6O)OC4(C(=O)O5)C21O (stereo not drawn) [Ginkgolide A] | 99.6 ± 1.2 | 99 ± 3 | 92.3 (inactive) | 95.8 (inactive)
12 | O=c1[nH]c2cc(Cl)ccc2c(O)c1-c1cccc(Oc2ccccc2)c1 | 108 | 94.2 | 91.7 (inactive) | 88.2 (inactive)
13 | CCCCCC=CCC=CC=CC=CC(SCC(NC(=O)CCC(N)C(=O)O)C(=O)NCC(=O)O)C(O)CCCC(=O)O (stereo not drawn) [Leukotriene C4] | 99.8 | 92.2 | 90.1 (inactive) | 105 (inactive)
14 | CCC1OC(=O)C(C)C(OC2CC(C)(OC)C(O)C(C)O2)C(C)C(OC2OC(C)CC(N(C)C)C2O)C(C)(O)CC(C)C(=NOCOCCOC)C(C)C(O)C1(C)O (stereo not drawn) [Roxithromycin] | 106 | 98.4 | 95.2 (inactive) | 92.1 (inactive)
15 | O=C1N=c2ccccc2=C1c1[nH]c2ccccc2c1NOCCC(O)CO (stereo not drawn) [Indirubin Derivative E804] | 60.8 | 62.7 | 102 (inactive) | 167 (active)
16 | CCCC(=O)O[C@]1(C(=O)CO)CC[C@H]2[C@@H]3CCC4=CC(=O)CC[C@]4(C)[C@H]3[C@@H](O)C[C@@]21C [(11beta)-11,21-dihydroxy-3,20-dioxopregn-4-en-17-yl butyrate] | 97.4 | 106 | 84.9 (inactive) | 102 (inactive)
17 | O=C(O)Cc1nn(Cc2nc3cc(C(F)(F)F)ccc3s2)c(=O)c2ccccc12 | 98.1 | 90.1 | 93.4 (inactive) | 97.7 (inactive)
18 | COc1ccc2[nH]c(I)c(CCNC(C)=O)c2c1 [2-Iodomelatonin] | 100 | 111 | 92 (inactive) | 93.2 (inactive)
19 | CN(N=O)C(=O)NC1C(O)OC(CO)C(O)C1O (stereo not drawn) [Streptozocin] | 101 | 102 | 96.1 (inactive) | 87.6 (inactive)
20 | CS(=O)(=O)O.Cc1ccc(N(CC2=NCCN2)c2cccc(O)c2)cc1 [Phentolamine mesylate] | 99 | 105 | 97.7 (inactive) | 99.6 (inactive)
21 | COc1ccccc1N1CCN(CC(O)COc2cccc3ccccc23)CC1.Cl.Cl (stereo not drawn) [Naftopidil dihydrochloride] | 101 | 106 | 101 (inactive) | 101 (inactive)
22 | NC(=O)c1noc([C@H](CCCC2CCCCC2)CC(=O)NO)n1 | 73.8 | 95.6 | 99.6 (inactive) | 109 (inactive)
